Inconclusive results are not listed. Active and inactive are the calls of the source. Calls follow the shape of the dose curve; as a rule, active = well fitted inhibition curve with a large enough effect; inconclusive = small, poorly fitted or top-dose-only effect; inactive = flat fitted curve, though single readings scatter.

Holding throughout (assay): qHTS profiling for inhibitors of Plasmodium falciparum proliferation (AID 504749); also: nearly all actives have a fitted effect of over 60% in size
What all share (conditions): P. falciparum in erythrocytes, SYBR Green DNA, 72 h; series mostly up to 28.7 µM
A general note: qHTS replaces the single test concentration by a dilution series.

In one assay the test system is ATS95. The method, boiled down: (§1)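 Infected RBCs, 0.3% parasitemia/2.5% Hct final; cpd 72 h, 37 C, 5% CO2; lysis buffer with saponin/triton/SYBR Green I, o/n RT dark; FI 485/535; norm. to artemisinin (0.29 uM) and DMSO.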
For another assay, the system named is C2A. The method, boiled down: as §1
In another assay the test system is CP185. A digest of the protocol: as §1
The test system of another assay is CP191. The method, boiled down:
as §1

In a further assay the test system is CP192. The method, boiled down: as §1
The next assay deals with CP194. A digest of the protocol:
as §1

The subject of a further assay is CP201. The method, boiled down: as §1
The subject of the next assay is CP203. The method, boiled down:
as §1

Another assay deals with CP211. A digest of the protocol: as §1
The next assay concerns CP215. The method, boiled down: as §1
The subject of another assay is CP217. The method, boiled down:
as §1

A further assay has as its system CP237. The method, boiled down:
as §1

In another assay the test system is CP238. The method, boiled down:
as §1

For the next assay, the system named is CP247. A digest of the protocol: as §1
A further assay concerns CP250. A digest of the protocol: as §1
A further assay has as its system CP252. A digest of the protocol: as §1
A further assay relates to CP256. The method, boiled down:
as §1

A further assay has as its system CP262. The method, boiled down:
as §1

The next assay has as its system CP265. A digest of the protocol: as §1
A further assay has as its system CP260. The method, boiled down:
as §1
Potency is read from the fitted curve at half-maximal effect.

Take `CC(=O)NCCCS(=O)(=O)O`: the Potency entry in the assay with ATS95, in the assay with C2A, in the assay on CP185, in the assay with CP191, in the assay on CP192 and with CP194 was “inactive” each time. In addition, the Potency result in the assay on CP201, in the assay on CP203, in the assay on CP211, with CP215, in the assay on CP217 and in the assay with CP237 was “inactive” each time. In addition, the Potency result in the assay on CP238, in the assay on CP247, with CP250, in the assay on CP252, in the assay with CP256 and with CP262 was “inactive” each time. In the assay on CP265, the Potency result is “inactive”.
Regarding `C=CC(C)(O)CC/C=C(\C)CCC=C(C)C` (configuration not stated), the Potency entry in the assay with ATS95, with C2A, in the assay on CP185, in the assay on CP191, in the assay with CP192 and with CP194 was “inactive” throughout. The Potency result with CP201, with CP203, in the assay on CP211, with CP215, with CP217 and with CP237 was “inactive” in each case. For the same compound, the Potency entry in the assay with CP238, in the assay on CP247, with CP250, with CP252, with CP256 and with CP260 was “inactive” throughout. The Potency result with CP262 and in the assay on CP265 was “inactive” each time.
On to `F[Si-2](F)(F)(F)(F)F`, for which the Potency entry in the assay with ATS95, in the assay with C2A, in the assay with CP185, in the assay with CP191, in the assay on CP192 and in the assay with CP194 was “inactive” throughout. Further, the Potency result with CP201, in the assay on CP203, with CP211, in the assay with CP215, in the assay with CP217 and with CP237 was “inactive” throughout. Also, the Potency entry in the assay with CP238, in the assay with CP247, in the assay with CP250, in the assay with CP252, with CP256 and in the assay with CP260 was “inactive” in each case. Moreover, the Potency result in the assay on CP265 is “inactive”.
Turning to `Cc1cccc(C)c1NC(=O)NC1=CCCN1C`, the Potency entry in the assay on ATS95, in the assay on C2A, in the assay on CP185, with CP191, with CP192 and with CP194 was “inactive” in each case. Moreover, the Potency entry in the assay with CP201, in the assay on CP203, in the assay on CP211, with CP215, with CP217 and in the assay on CP237 was “inactive” in each case. Moreover, the Potency entry in the assay with CP238, in the assay on CP247, in the assay with CP250, in the assay with CP252, with CP256 and in the assay with CP260 was “inactive” in each case. In addition, the Potency result in the assay with CP262 and in the assay on CP265 was “inactive” throughout.
`CN=C1C=CC(=C(c2ccc(N(C)C)cc2)c2ccc(N(C)C)cc2)C=C1`: the Potency in the assay on ATS95 is 1120 nM (active); in the assay on C2A, 447 nM (active); in the assay with CP185 it was 447 nM (active); with CP191 it was 282 nM (active); in the assay with CP192, 849 nM (active); with CP194, 953 nM (active). For the same compound, the Potency in the assay on CP201 is 1200 nM (active); in the assay with CP203, 1200 nM (active); in the assay with CP211, 757 nM (active); in the assay with CP215 it was 953 nM (active); with CP217 it was 316 nM (active); in the assay on CP237, 398 nM (active). In addition, the Potency in the assay with CP238 is 562 nM (active); with CP247 it was 708 nM (active); with CP250, 562 nM (active); in the assay on CP252 it was 398 nM (active); in the assay on CP256, 355 nM (active); with CP260, 224 nM (active). Besides, the Potency in the assay on CP262 was 757 nM (active); with CP265, 794 nM (active).
Regarding `NC(=O)Oc1ccc(Cc2ccccc2)cc1`, the Potency result with ATS95, in the assay with C2A, in the assay on CP185, in the assay on CP191, in the assay on CP192 and in the assay with CP194 was “inactive” throughout. The Potency result in the assay on CP201, in the assay with CP203, in the assay on CP211, with CP215, in the assay with CP217 and with CP237 was “inactive” in each case. Also, the Potency entry in the assay on CP238, with CP247, in the assay with CP250, with CP252, in the assay with CP256 and in the assay with CP260 was “inactive” in each case. Also, the Potency entry in the assay on CP262 and in the assay with CP265 was “inactive” each time.
For `Oc1cc(O)cc(O)c1`, the Potency result in the assay on ATS95, in the assay on C2A, in the assay with CP185, in the assay on CP191, in the assay on CP192 and in the assay on CP194 was “inactive” in each case. For the same compound, the Potency entry in the assay on CP201, in the assay on CP203, in the assay with CP211, in the assay on CP215, in the assay with CP217 and with CP237 was “inactive” each time. Also, the Potency result with CP238, with CP247, with CP250, in the assay with CP252, in the assay on CP256 and with CP260 was “inactive” each time. The Potency entry with CP262 and with CP265 was “inactive” each time.
As for `CCc1ccc(S(=O)(=O)O)cc1`, the Potency result in the assay with ATS95, in the assay on C2A, in the assay on CP185, in the assay on CP191, in the assay on CP192 and with CP194 was “inactive” each time. The Potency entry in the assay on CP201, in the assay with CP203, with CP211, in the assay on CP215, in the assay on CP217 and in the assay with CP237 was “inactive” throughout. The Potency result in the assay with CP238, in the assay with CP247, in the assay with CP250, with CP252, with CP256 and with CP260 was “inactive” throughout. The Potency result in the assay on CP262 and in the assay on CP265 was “inactive” throughout.
Turning to `CCCCCCCCCCCC(=O)N(CCO)CCO`, the Potency result in the assay with ATS95, with C2A, in the assay with CP185, in the assay with CP191, in the assay with CP192 and in the assay with CP194 was “inactive” in each case. The Potency entry in the assay on CP201, in the assay on CP203, with CP211, in the assay with CP215, in the assay with CP217 and in the assay on CP237 was “inactive” in each case. The Potency result in the assay with CP238, with CP247, in the assay on CP250, in the assay with CP252, in the assay on CP256 and in the assay on CP260 was “inactive” each time. In the assay on CP265, the Potency result is “inactive”.
On to `CC/C=C\C/C=C\C/C=C\C/C=C\C/C=C\C/C=C\CCC(=O)O`, for which the Potency entry in the assay on ATS95, with C2A, in the assay on CP185, with CP191, in the assay on CP192 and with CP194 was “inactive” in each case. Moreover, the Potency entry in the assay with CP201, in the assay on CP203, in the assay with CP211, in the assay on CP215, in the assay on CP217 and in the assay with CP237 was “inactive” throughout. The Potency entry with CP238, in the assay on CP247, in the assay with CP250, in the assay on CP252, with CP256 and in the assay with CP260 was “inactive” throughout. Further, the Potency entry with CP262 and in the assay on CP265 was “inactive” in each case.
As to `O=P(O)(O)OC[C@H](O)CO`, the Potency entry with ATS95, with C2A, in the assay with CP185, in the assay with CP191, with CP192 and in the assay on CP194 was “inactive” throughout. Further, the Potency entry with CP201, with CP203, with CP211, with CP217, in the assay with CP237 and in the assay with CP238 was “inactive” each time. The Potency entry in the assay on CP247, in the assay with CP250, with CP252, in the assay with CP256, with CP260 and in the assay with CP262 was “inactive” in each case. Also, in the assay on CP265, the Potency entry is “inactive”.
On to `Cc1nc(NS(=O)(=O)c2ccc(N)cc2)nc(C)c1Br`, for which the Potency entry in the assay with ATS95, in the assay with C2A, in the assay on CP185, in the assay with CP191, in the assay with CP192 and with CP194 was “inactive” in each case. Moreover, the Potency result in the assay with CP201, in the assay on CP203, in the assay on CP211, in the assay with CP215, with CP217 and in the assay on CP237 was “inactive” in each case. In addition, the Potency result in the assay with CP238, in the assay on CP247, in the assay with CP250, in the assay with CP252, in the assay on CP256 and with CP265 was “inactive” each time.
In the case of `COc1ccc(C(=O)CCC(=O)O)c2ccccc12`, the Potency result with ATS95, in the assay with C2A, in the assay with CP185, in the assay with CP191, in the assay with CP192 and in the assay on CP194 was “inactive” throughout. The Potency entry in the assay on CP201, in the assay with CP203, in the assay on CP211, in the assay on CP215, with CP217 and in the assay on CP237 was “inactive” in each case. In addition, the Potency entry in the assay on CP238, in the assay on CP250, in the assay on CP252, in the assay on CP256, with CP260 and in the assay with CP262 was “inactive” throughout. In the assay with CP265, the Potency entry was “inactive”.
Consider `CC(=O)Oc1cccc2c1C(=O)c1c(OC(C)=O)cc(C(=O)O)cc1C2=O`, for which the Potency result with ATS95, in the assay with C2A, in the assay with CP185, in the assay on CP191, in the assay on CP192 and in the assay with CP194 was “inactive” throughout. The Potency result in the assay on CP201, in the assay with CP203, with CP215, in the assay on CP217, with CP237 and in the assay with CP238 was “inactive” in each case. The Potency result in the assay on CP247, with CP250, in the assay with CP252, in the assay with CP256, in the assay with CP260 and in the assay on CP262 was “inactive” in each case. In the assay on CP265, the Potency entry was “inactive”.
